Results filed as inconclusive are left out. Activity calls are given as the source filed them. Unless noted, calls come from the whole dose curve; as a rule, active = well fitted curve in either direction with a large enough effect (not every such curve was filed as active); inconclusive = small, poorly fitted or top-dose-only effect, or another doubt; inactive = flat fitted curve, though single readings scatter.
Experiments:
[1] = target: Lysosomal acid glucosylceramidase (Homo sapiens) (UniProt P04062); test: Glucocerebrosidase-p2 (AID 348; in the data active = potency below about 10 µM; note: potency is the fitted concentration of half-maximal effect); conditions: purified GBA, blue fluorogenic substrate, 40 min
Lysosomal acid glucosylceramidase (Homo sapiens), sequence (P04062 whole entry, looked up): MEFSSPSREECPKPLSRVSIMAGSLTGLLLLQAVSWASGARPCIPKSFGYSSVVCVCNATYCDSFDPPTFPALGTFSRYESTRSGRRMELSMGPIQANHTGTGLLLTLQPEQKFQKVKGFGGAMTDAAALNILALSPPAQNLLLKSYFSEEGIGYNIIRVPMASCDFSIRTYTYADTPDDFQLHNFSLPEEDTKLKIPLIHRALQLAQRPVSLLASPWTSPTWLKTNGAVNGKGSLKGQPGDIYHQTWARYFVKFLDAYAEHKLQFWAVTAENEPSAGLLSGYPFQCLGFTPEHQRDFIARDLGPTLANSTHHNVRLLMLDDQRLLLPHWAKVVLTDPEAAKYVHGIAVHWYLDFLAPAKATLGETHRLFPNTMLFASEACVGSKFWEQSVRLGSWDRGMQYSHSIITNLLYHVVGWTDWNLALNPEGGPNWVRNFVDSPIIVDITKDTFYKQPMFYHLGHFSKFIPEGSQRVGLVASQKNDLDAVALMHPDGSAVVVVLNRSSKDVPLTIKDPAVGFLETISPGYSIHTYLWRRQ
In short: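 Compounds titrated from 0.6 nM upwards against 0.2 nM enzyme in pH 5.9 citric acid/KH2PO4, taurocholate, tween-20; blue fluorogenic substrate 80 uM, 40 min room temperature, stopped and read Ex 365/Em 440 for AC50.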

[2] = AP1 Signaling Pathway (AID 357); conditions: ME-180 AP-1-bla reporter, EGF-induced, beta-lactamase ratio, 5 h; at 7.69 µM (top of the series) unless noted;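 note: ME-180 reporter cells stimulated with EGF at its EC50 level; % is set by controls: 0 for no effect and ±100 for the full control effect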
In short: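 Modulation of EGF-driven AP-1 transcription was assessed with a beta-lactamase reporter in ME-180 cells. Compound and EC50 EGF were co-incubated 5 hours at 37 °C before 2.5-hour CCF4 loading at room temperature and dual-emission reading.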

[3] = NFAT Signaling Pathway (AID 444); conditions: Jurkat NFAT-bla M1, carbachol, beta-lactamase ratio, 5 h; at 7.69 µM (top of the series) unless noted;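 note: carbachol stimulus at about its EC50 of 1 µM final; % is set by controls: 0 for no effect and ±100 for the full control effect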
In short: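 Jurkat cells with NFAT-driven β-lactamase reporter and co-expressed M1 receptor, stimulated with carbachol (final 1 uM, ~EC50), compound titration, 5 h at 37 °C. CCF4 loaded 1 h at RT; 460/530 nm ratio gave %activity and AC50.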

[4] = Stat Signaling Pathway (AID 446); conditions: ME-180 SIE beta-lactamase reporter, IL-6 stimulated, 5 h; at 7.69 µM (top of the series) unless noted;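 note: ME-180 cervical cancer cells given 40 pM IL-6 alongside compound; SIE-controlled beta-lactamase reporter measured as 460/530 nm FRET emission ratio; % is set by controls: 0 for no effect and ±100 for the full control effect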
In short: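 Reporter line: ME-180 cervical carcinoma, SIE-beta-lactamase. Treatment: compound with 40 pM IL-6, 5 hrs, 37 C, in low-serum OPTI-MEM with 10 mM HEPES pH 7.3. Detection: 460/530 nm fluorescence.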

[5] = target: Glucocorticoid receptor (Homo sapiens) (UniProt P04150); test: GR-GFP Redistribution (AID 450;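 active = compounds whose dose series gives a full or clear partial fitted curve of increased nuclear translocation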; note: potency is the fitted concentration of half-maximal effect); conditions: U2OS GR-GFP nuclear translocation, laser cytometry, 2 h
Glucocorticoid receptor (Homo sapiens), sequence (P04150 whole entry, looked up, the tested form may be a part): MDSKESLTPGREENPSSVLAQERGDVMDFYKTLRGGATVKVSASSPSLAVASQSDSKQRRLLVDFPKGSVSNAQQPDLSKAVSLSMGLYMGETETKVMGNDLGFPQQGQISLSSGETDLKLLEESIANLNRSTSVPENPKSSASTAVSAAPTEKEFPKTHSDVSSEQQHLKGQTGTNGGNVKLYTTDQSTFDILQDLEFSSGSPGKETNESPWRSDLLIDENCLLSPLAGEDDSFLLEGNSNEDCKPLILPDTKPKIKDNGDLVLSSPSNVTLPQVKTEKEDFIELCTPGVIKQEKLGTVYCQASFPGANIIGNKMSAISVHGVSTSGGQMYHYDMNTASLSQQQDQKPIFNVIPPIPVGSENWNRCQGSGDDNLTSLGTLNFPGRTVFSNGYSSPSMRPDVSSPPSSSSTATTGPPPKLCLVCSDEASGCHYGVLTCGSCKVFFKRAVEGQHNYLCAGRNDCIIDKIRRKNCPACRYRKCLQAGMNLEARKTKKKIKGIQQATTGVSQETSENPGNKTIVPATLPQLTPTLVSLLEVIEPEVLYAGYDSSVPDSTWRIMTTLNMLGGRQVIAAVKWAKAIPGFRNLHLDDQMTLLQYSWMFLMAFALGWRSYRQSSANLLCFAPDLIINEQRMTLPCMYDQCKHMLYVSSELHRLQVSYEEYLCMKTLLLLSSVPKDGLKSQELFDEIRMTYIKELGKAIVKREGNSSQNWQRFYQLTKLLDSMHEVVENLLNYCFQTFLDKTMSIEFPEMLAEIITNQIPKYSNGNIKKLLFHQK

[6] = target: Glucocorticoid receptor (Homo sapiens) (UniProt P04150); test: GR-EFC Redistribution (AID 451; calls by dose curve; note: potency is the fitted concentration of half-maximal effect); conditions: CHO-K1 GR-EFC translocation, beta-gal luminescence, 2 h
In short: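 CHO-K1 cells expressing nuclear EA and GR-ED fragments of b-gal; compounds titrated up to 46 uM final, 2 h at 37 C. GR nuclear translocation read as complemented b-gal luminescence after 1 h RT detection.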

[7] = target: Mitogen-activated protein kinase 10 (Mus musculus) (UniProt Q61831); test: JNK3 AlphaScreen Assay (AID 530); conditions: JNK3 lysate, c-Jun phosphorylation; series mostly up to 57.1 µM;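 note: kinase came from lysate of stimulated human HepG2 cells; signal reports phosphorylation of biotinylated GST-cJun 1-79 at Ser73 with 10 µM ATP; % is set by controls: 0 for no effect and ±100 for the full control effect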
In short: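 qHTS format: compounds tested as titrations against IL-1beta/TNF-alpha-activated HepG2 lysate JNK3 with biotin-GST-cJun substrate and 10 uM ATP at room temperature. Loss of anti-phospho-cJun AlphaScreen signal indicates inhibition.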

[8] = target: 3',5'-cyclic-AMP phosphodiesterase 4B (Homo sapiens) (UniProt Q07343); test: qHTS Assay for Inhibitors of PDE-IV (AID 607; active = well fitted activation curve with a large enough effect in the main read-out, with a control signal flat, not every such curve was filed as active; note: % of control where 0% means no effect); conditions: HEK293 ACTOne CNG channel cells, membrane potential fluorescence; series mostly up to 22.9 µM
3',5'-cyclic-AMP phosphodiesterase 4B (Homo sapiens), sequence (Q07343 whole entry, looked up): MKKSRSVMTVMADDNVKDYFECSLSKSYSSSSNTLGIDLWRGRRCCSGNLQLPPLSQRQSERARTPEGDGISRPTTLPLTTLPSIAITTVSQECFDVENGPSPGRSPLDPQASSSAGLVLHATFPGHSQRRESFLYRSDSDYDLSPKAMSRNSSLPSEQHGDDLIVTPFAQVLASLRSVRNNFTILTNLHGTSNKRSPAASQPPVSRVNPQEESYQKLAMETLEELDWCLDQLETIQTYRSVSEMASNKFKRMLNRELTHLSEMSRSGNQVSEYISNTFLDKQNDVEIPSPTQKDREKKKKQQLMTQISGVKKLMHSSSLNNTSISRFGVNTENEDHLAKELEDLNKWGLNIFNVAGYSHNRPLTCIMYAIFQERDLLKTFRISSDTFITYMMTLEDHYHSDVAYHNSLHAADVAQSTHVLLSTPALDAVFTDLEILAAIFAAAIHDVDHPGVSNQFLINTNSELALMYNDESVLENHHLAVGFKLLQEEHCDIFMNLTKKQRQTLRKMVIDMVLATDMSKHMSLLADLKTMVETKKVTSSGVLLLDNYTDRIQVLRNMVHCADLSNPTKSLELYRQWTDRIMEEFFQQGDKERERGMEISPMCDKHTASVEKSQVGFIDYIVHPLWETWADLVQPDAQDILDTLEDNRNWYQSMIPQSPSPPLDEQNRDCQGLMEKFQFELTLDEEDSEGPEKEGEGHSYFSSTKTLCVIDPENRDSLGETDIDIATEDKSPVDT
In short: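 Cell-based read-out of cAMP via a modified cyclic nucleotide-gated channel and membrane potential dye (535/590 nm) in HEK293 cells expressing PDE4 endogenously. Compounds tested up to 22.9 uM final; 100 uM RO 20-1724 reference.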

[9] = target: Cytochrome P450 3A4 (Homo sapiens) (UniProt P08684); test: qHTS Assay for Activators of Cytochrome P450 3A4 (AID 885; active = well fitted curve in the direction sought with a large enough effect; an effect the other way counts as inactive or inconclusive; note: nearly all actives have a fitted effect of over 65% in size); conditions: recombinant CYP3A4, Luciferin-PPXE luminescence, 60 min; series mostly up to 57.1 µM
Cytochrome P450 3A4 (Homo sapiens), sequence (P08684 whole entry, looked up): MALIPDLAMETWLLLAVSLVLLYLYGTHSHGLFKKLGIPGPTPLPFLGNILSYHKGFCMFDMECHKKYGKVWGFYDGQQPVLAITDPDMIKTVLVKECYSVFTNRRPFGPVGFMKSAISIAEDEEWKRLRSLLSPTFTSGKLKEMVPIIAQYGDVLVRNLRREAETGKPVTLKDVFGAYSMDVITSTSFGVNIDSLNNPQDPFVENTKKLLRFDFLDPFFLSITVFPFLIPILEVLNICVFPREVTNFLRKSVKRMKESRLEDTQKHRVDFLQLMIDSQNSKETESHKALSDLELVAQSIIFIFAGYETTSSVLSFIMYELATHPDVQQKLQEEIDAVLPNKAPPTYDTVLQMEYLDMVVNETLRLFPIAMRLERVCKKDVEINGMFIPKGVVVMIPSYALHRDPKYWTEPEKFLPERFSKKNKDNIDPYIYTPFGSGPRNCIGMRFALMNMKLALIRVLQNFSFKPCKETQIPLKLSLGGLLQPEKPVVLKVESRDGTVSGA
In short: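 Signal was normalized against complete inhibition by 57 uM ketoconazole. The reaction used 20nM CYP3A4 with 25uM Luciferin-PPXE, 10-min compound preincubation and a 60-min NADPH-supported step at RT.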

[10] = target: Cytochrome P450 2D6 (Homo sapiens) (UniProt P10635); test: qHTS Assay for Inhibitors and Substrates of Cytochrome P450 2D6 (AID 891; active = well fitted curve in the direction sought with a large enough effect; an effect the other way counts as inactive or inconclusive; note: potency is the fitted concentration of half-maximal effect; nearly all actives have a fitted effect of over 60% in size); conditions: recombinant CYP2D6, luciferin-ME EGE luminescence; series mostly up to 11.4 µM
In short: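 Human CYP2D6 (5 nM) with 30 uM Luciferin-ME EGE (at Km) in 100 mM KPO4, compound preincubated 10 min, then NADPH regeneration system for 60 min at room temperature. Luciferin read by luminescence; normalized to 1.43 uM quinidine.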

[11] = target: Cytochrome P450 2C19 (Homo sapiens) (UniProt P33261); test: qHTS Assay for Inhibitors and Substrates of Cytochrome P450 2C19 (AID 899; active = well fitted curve in the direction sought with a large enough effect; an effect the other way counts as inactive or inconclusive; note: potency is the fitted concentration of half-maximal effect; nearly all actives have a fitted effect of over 60% in size); conditions: recombinant CYP2C19, luciferin-H EGE luminescence; series mostly up to 11.4 µM
Cytochrome P450 2C19 (Homo sapiens), sequence (P33261 whole entry, looked up): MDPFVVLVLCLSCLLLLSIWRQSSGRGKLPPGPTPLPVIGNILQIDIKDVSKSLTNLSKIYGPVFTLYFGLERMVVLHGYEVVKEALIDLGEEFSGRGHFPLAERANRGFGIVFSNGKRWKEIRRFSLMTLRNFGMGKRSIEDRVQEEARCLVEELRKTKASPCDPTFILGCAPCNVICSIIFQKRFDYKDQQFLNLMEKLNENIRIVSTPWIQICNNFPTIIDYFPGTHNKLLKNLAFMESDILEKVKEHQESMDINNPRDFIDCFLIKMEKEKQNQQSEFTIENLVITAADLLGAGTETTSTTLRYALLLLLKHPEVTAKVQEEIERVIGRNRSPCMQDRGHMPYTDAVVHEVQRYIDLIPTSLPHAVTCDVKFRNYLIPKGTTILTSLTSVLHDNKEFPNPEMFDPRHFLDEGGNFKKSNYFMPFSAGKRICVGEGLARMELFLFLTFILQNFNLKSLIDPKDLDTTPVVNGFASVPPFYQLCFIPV
In short: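 Luminescent read-out of luciferin formed from Luciferin-H EGE (10uM, equal to KM). Enzyme 5nM in 50mM KPO4; compound added, 10 min at 37C, then NADPH regenerating system for 60 min at 37C. Full inhibition defined by 57uM ketoconazole.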

[12] = target: Cytochrome P450 1A2 (Homo sapiens) (UniProt P05177); test: p450-cyp1a2 (AID 410; calls by dose curve; note: potency is the fitted concentration of half-maximal effect); conditions: recombinant CYP1A2, luciferin-ME demethylation, luminescence; series mostly up to 11.4 µM
In short: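 Inhibition was calculated relative to 57 uM furafylline (full inhibition). The reaction used human CYP1A2 at 20nM with Luciferin-ME at its Km, 100uM, driven by an NADPH-regenerating system for 60 min at room temperature.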

[13] = target: Guanine nucleotide-binding protein G(i) subunit alpha-1 (Homo sapiens) (UniProt P63096); test: qHTS Assay for Inhibitors of RGS12 GoLoco Motif Activity (Green Fluorophore) (AID 879; active = well fitted curve in the direction sought with a large enough effect; an effect the other way counts as inactive or inconclusive;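 note: 0% = labeled peptide with Gαi1 and full inhibition = labeled peptide alone without protein; negative values mean loss of peptide binding seen as reduced polarization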); conditions: Galphai1/FITC-RGS12 GoLoco peptide, fluorescence polarization; series mostly up to 57.1 µM
Guanine nucleotide-binding protein G(i) subunit alpha-1 (Homo sapiens), sequence (P63096 whole entry, looked up): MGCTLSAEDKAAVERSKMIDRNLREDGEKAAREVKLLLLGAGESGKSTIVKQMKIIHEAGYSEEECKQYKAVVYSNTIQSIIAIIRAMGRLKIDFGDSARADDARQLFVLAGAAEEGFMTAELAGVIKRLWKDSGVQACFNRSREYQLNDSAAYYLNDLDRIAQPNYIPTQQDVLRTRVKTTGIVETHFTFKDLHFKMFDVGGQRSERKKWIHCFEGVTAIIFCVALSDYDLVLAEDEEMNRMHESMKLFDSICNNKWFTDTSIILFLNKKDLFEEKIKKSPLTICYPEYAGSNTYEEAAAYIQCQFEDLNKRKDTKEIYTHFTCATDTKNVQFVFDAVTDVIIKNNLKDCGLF
In short: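 Fluorescence polarization assay: 50 nM Gαi1 with 10 nM FITC-labeled RGS12 GoLoco peptide in 10 mM Tris pH 7.5, 150 mM NaCl, 0.1 mM GDP, 0.05% NP40, 10 min at room temperature with compound.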

[14] = target: Cytochrome P450 3A4 (Homo sapiens) (UniProt P08684); test: qHTS Assay for Inhibitors and Substrates of Cytochrome P450 3A4 (AID 884; active = well fitted curve in the direction sought with a large enough effect; an effect the other way counts as inactive or inconclusive; note: % is set by controls: 0 for no effect and ±100 for the full control effect; nearly all actives have a fitted effect of over 50% in size); conditions: recombinant CYP3A4, Luciferin-PPXE luminescence; series mostly up to 57.1 µM
In short: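 20 nM human CYP3A4 with 25 uM Luciferin-PPXE (at KM) in 200 mM KPO4, preincubated 10 min with compound; NADPH regeneration started a 60 min RT reaction. Luciferin detected by luminescence, normalized to 57 uM ketoconazole as full inhibition.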

[15] = qHTS Assay for Identification of Small Molecule Agonists for Thrombopoietin (TPO) Signaling Pathway (AID 917; active = well fitted curve in the direction sought with a large enough effect; an effect the other way counts as inactive or inconclusive; note: % is set by controls: 0 for no effect and ±100 for the full control effect); conditions: TPO signaling pathway reporter cells, agonist qHTS; series mostly up to 38.5 µM
In short: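 IL-3-dependent murine pro-B Ba/F3 cells, stably transfected with human TPO receptor and GpIIb-promoter luciferase, are incubated 24 hrs at 37 C with test compound and 26 pM TPO; luciferase signal is read after 10 min at room temperature.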

[16] = target: Muscarinic acetylcholine receptor M1 (Rattus norvegicus) (UniProt P08482); test: qHTS Assay for Antagonists of Acetylcholine Muscarinic M1 Receptor: Kinetic Measurement of Intracellular Calcium Response (AID 943; active = well fitted curve in the direction sought with a large enough effect; an effect the other way counts as inactive or inconclusive;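 note: Fluo-4 calcium signal as peak divided by basal fluorescence over 4 min; nearly all actives have a fitted effect of over 75% in size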); conditions: M1-expressing cells, kinetic intracellular calcium fluorescence; series mostly up to 35.3 µM
Muscarinic acetylcholine receptor M1 (Rattus norvegicus), sequence (P08482 whole entry, looked up): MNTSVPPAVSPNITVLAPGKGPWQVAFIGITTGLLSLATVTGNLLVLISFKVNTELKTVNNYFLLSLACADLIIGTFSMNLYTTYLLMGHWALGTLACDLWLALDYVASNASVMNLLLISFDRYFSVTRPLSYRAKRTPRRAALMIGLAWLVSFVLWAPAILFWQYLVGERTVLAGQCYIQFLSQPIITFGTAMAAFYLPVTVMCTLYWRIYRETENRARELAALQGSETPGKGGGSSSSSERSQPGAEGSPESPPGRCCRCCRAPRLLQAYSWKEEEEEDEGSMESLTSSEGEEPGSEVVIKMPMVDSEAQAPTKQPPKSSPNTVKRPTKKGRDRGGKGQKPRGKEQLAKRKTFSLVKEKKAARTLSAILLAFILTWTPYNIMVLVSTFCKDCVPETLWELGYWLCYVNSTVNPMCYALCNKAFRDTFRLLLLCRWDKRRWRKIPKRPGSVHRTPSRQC
In short: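 Intracellular calcium flux, recorded with Fluo-4 in a kinetic plate reader, served as signal; the response to carbachol at EC80 (100 nM final) was taken as maximal over minimal fluorescence after a 10 min compound pre-incubation in rat M1-CHO cells.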

[17] = target: Muscarinic acetylcholine receptor M1 (Rattus norvegicus) (UniProt P08482); test: qHTS Assay for Antagonists of Acetylcholine Muscarinic M1 Receptor: Measurement of IP-One Response (AID 944; active = well fitted curve in the direction sought with a large enough effect; an effect the other way counts as inactive or inconclusive; note: nearly all actives have a fitted effect of over 75% in size); conditions: CHO-M1 cells, IP-One HTRF, antagonist mode; series mostly up to 46.1 µM
In short: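 Steps: plate transfected CHO-M1 cells overnight; add test compound, 10 min; add carbachol (200 nM, EC80) in stimulation buffer with LiCl; incubate 30 min; add labelled IP1 tracer and anti-IP1 antibody in lysis buffer; read HTRF after 10 min.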

[18] = target: Pyruvate kinase (Leishmania mexicana) (UniProt Q27686); test: qHTS Validation Assay for Inhibitors of Leishmania Mexicana Pyruvate Kinase (AID 945; active = well fitted curve in the direction sought with a large enough effect; an effect the other way counts as inactive or inconclusive;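 note: 0% = DMSO only neutral control wells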); conditions: purified L. mexicana pyruvate kinase, enzyme activity, E451W mutant enzyme; series mostly up to 57.5 µM
In short: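 The enzyme is a highly purified E451W mutant of LmPYK used at 0.2 nM. It converts 0.5 mM PEP and 0.1 mM ADP over 1 h at room temperature; product ATP is quantified by luciferase luminescence relative to DMSO controls.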

[19] = target: Pyruvate kinase PKM (Homo sapiens) (UniProt P14618); test: qHTS Assay for Activators of Human Muscle Pyruvate Kinase (AID 954; active = well fitted curve in the direction sought with a large enough effect, not every such curve was filed as active;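 note: 0% = uninhibited enzyme and -100% = no enzyme or full thiadiazolimine inhibition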); conditions: purified human muscle pyruvate kinase, luciferase-coupled luminescence, 1 h; series mostly up to 57.5 µM
Pyruvate kinase PKM (Homo sapiens), sequence (P14618 whole entry, looked up): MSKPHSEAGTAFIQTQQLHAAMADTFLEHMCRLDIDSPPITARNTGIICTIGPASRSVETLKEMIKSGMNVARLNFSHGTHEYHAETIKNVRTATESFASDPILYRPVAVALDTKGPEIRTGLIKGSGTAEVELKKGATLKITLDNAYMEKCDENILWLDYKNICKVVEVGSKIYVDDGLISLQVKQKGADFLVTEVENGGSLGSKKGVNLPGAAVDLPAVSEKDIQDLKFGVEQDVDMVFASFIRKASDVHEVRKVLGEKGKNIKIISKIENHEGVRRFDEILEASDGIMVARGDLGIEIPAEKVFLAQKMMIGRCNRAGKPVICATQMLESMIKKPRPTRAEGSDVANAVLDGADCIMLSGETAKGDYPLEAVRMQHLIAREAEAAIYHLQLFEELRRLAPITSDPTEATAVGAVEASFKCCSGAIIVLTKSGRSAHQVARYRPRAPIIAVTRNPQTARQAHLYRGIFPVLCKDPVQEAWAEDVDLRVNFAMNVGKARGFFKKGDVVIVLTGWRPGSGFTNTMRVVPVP
In short: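 Human PKM2 activity is measured as ATP generation, detected by luciferase-coupled luminescence. The enzyme (0.1 nM) acts on 0.5 mM PEP and 0.1 mM ADP for 1 h at ambient temperature; data are normalized to uninhibited and full-inhibition wells.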

[20] = target: Alpha-galactosidase (Coffea arabica) (UniProt Q42656); test: Counterscreen for Glucocerebrosidase Inhibitors: qHTS Assay for Coffee Bean alpha-Galactosidase at pH 4.5 (AID 957; active = well fitted curve in the direction sought with a large enough effect; an effect the other way counts as inactive or inconclusive;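 note: plate controls were enzyme alone for no effect and no enzyme for full effect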); conditions: purified coffee bean alpha-galactosidase, fluorogenic substrate; series mostly up to 76.9 µM
Alpha-galactosidase (Coffea arabica), sequence (Q42656 whole entry, looked up): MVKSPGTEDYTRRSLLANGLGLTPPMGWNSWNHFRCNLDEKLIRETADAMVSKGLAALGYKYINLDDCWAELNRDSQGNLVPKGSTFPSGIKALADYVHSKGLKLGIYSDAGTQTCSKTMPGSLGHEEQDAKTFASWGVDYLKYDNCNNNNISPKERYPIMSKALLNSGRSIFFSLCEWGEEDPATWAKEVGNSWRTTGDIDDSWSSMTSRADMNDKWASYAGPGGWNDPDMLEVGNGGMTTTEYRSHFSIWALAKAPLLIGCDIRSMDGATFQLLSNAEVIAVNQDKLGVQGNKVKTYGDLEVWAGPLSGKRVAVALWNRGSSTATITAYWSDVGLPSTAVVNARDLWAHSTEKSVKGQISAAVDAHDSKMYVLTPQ
In short: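 AC50 values derive from Hill-equation modeling of concentration-response data, normalized to no-enzyme and full-activity controls. The pH 4.5 citrate assay used 2 nM coffee bean enzyme and 80 uM fluorogenic substrate for 20 min.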

[21] = target: alpha-glucosidase (Oryza sativa, rice) (UniProt Q653V4); test: Counterscreen for Glucocerebrosidase Inhibitors: qHTS Assay for Rice alpha-Glucosidase at pH 5.0 (AID 997; active = well fitted curve in the direction sought with a large enough effect; an effect the other way counts as inactive or inconclusive;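 note: 0% = full activity with enzyme and -100% = basal without enzyme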); conditions: rice alpha-glucosidase enzyme activity; series mostly up to 76.9 µM
In short: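 Rice alpha-glucosidase (4 nM final) with 400 uM 4-methylumbelliferyl-alpha-D-glucopyranoside in citrate buffer pH 5.0, 20 min at room temperature, stopped at pH 10; fluorescence 365/440 nm, compounds 0.7 nM–77 uM, AC50 from Hill fits.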

[22] = target: Alpha-galactosidase (Coffea arabica) (UniProt Q42656); test: Counterscreen for Glucocerebrosidase Inhibitors: qHTS Assay for Coffee Bean alpha-Galactosidase at pH 5.9 (AID 998; active = well fitted curve in the direction sought with a large enough effect; an effect the other way counts as inactive or inconclusive;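 note: plate controls were uninhibited enzyme for no effect and no-enzyme basal signal for full effect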); conditions: coffee bean alpha-galactosidase enzyme assay; series mostly up to 76.9 µM
In short: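 Green coffee bean enzyme (2 nM) with 4-methylumbelliferyl alpha-D-galactopyranoside (80 uM) in 50 mM citric acid, 0.005% Tween-20, pH 5.9, 20 min at room temperature; compounds 0.7 nM–77 uM. Stopped at pH 10, fluorescence Ex365/Em440; Hill-fit AC50.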

Nc1c(C(=O)Nc2ccc([As](=O)(O)O)cc2)cnc2nnnn12
inactive: Potency [1] > 11.4 µM | activity change, negative = inhibition [2] 2.63% | activity change, negative = inhibition [3] 25.5% | activity, negative = inhibition [4] -0.343% | Potency [5] > 46 µM | Potency [6] > 9.22 µM | activity change, negative = inhibition [7] 0.733% [at 11.4 µM] | outcome [8]

C[C@@]12Cc3cnc(-c4ccccc4)nc3C[C@@H]1CC[C@@H]1[C@H]3CC[C@@](C)(O)[C@]3(C)CC[C@@H]12
inactive: Potency [1] > 11.4 µM | activity change, negative = inhibition [2] 5.09% | activity change, negative = inhibition [3] -13.1% | activity, negative = inhibition [4] 1.77% | Potency [5] > 46 µM | Potency [6] > 9.22 µM | activity change, negative = inhibition [7] 3.79% [at 11.4 µM] | outcome [8]

CN(C)[C@@H]1C(=O)C(C(N)=O)=C(O)[C@]2(O)C(=O)C3=C(O)c4c(O)cccc4[C@](C)(O)[C@H]3C[C@@H]12
inactive: Potency [1] > 11.4 µM | activity change, negative = inhibition [2] -8.78% | activity change, negative = inhibition [3] 15.2% | activity, negative = inhibition [4] -10.5% | Potency [5] > 46 µM | Potency [6] > 9.22 µM | activity change, negative = inhibition [7] -5.55% [at 11.4 µM] | outcome [8]

O=C(O)c1cccc([As]=[As]c2cccc(C(=O)O)c2)c1 (configuration not stated)
inactive: Potency [1] > 11.4 µM | activity change, negative = inhibition [2] -0.316% | activity change, negative = inhibition [3] -6.47% | activity, negative = inhibition [4] 2.08% | Potency [5] > 46 µM | Potency [6] > 9.22 µM | activity change, negative = inhibition [7] -0.547% [at 11.4 µM] | outcome [8]

O=C(O)CN1CCN(CC(=O)O)CC(=O)[O][Hg][O]C(=O)C1
inactive: activity change, negative = inhibition [2] 18.9% | activity, negative = inhibition [4] 1.17% | activity change, negative = inhibition [7] -1.36% [at 11.4 µM] | outcome [8] | activity change, positive = activation [9] -78.1% [at 11.4 µM]
active: Potency [1] 0.199 µM | Potency [10] 3.16 µM | Potency [11] 0.794 µM

O=C(N1CCOCC1)C1(c2ccccc2)CCNCC1
inactive: Potency [1] > 11.4 µM | activity change, negative = inhibition [2] -2.66% | activity, negative = inhibition [4] 8.97% | Potency [5] > 46 µM | Potency [6] > 9.22 µM | activity change, negative = inhibition [7] 3.92% [at 11.4 µM] | outcome [8]

Oc1c(Cl)c(Cl)c(Cl)c(Cl)c1Cl (tested in a mixture with another compound)
inactive: Potency [1] > 11.4 µM | activity change, negative = inhibition [2] -9.55% [middle of 4 runs] | activity, negative = inhibition [4] -12.9% [middle of 4 runs] | Potency [5] > 46 µM | Potency [6] > 9.22 µM | activity change, negative = inhibition [7] 0.344% [at 11.4 µM] [middle of 4 runs] | outcome [8]

C#CCN[C@@H](C)Cc1ccccc1
active: Potency [12] 15.8 µM
inactive: activity change, negative = inhibition [2] 1.81% [at 38 µM] | activity change, negative = inhibition [3] 0.0477% [at 38 µM] | activity, negative = inhibition [4] -23.9% [at 38 µM] | Potency [5] > 46 µM | Potency [6] > 46 µM | Potency [7] | outcome [8] | outcome [13] | Potency [14] | outcome [15] | Potency [16] | Potency [17] | outcome [18] | outcome [19] | outcome [20] | outcome [21] | outcome [22]

— PubChem BioAssay (NCATS)
